According to PubChem BioAssay:
The source made the active and inactive calls.

Experiments:
Albumin (Bos taurus) = Albumin (Bos taurus) (UniProt P02769); assay: compounds binding labelled BSA control protein – biochemical, small-molecule microarray, Alexa647 label, 635/667 nm fluorescence, artefact control for SMM control protein annotation, profiling panel (AID 1118); conditions: BSA-A647 binding, fluorescence 635 nm, higher = more signal;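 further: score merges 667 nm emission intensity and signal-to-noise per printed compound spot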
[1] = probe aXIP binding to arrayed compounds – biochemical, NeuroSMM set, 635/667 nm fluorescence, primary screen (AID 1119); conditions: small-molecule microarray, higher = more signal, called active from +8 up or from −8 down;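 further: probe is the protein aXip251-270 applied at 1 µg/mL to compound-printed slides; binding of probe to printed compounds measured as 667 nm fluorescence plus signal to noise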
[2] = probe aNOTCH3 binding on compound microarray – biochemical, small-molecule microarray, 635/667 nm fluorescence, primary screen (AID 1120); conditions: higher = more signal;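 further: probe is a biotin-tagged antibody raised against NOTCH3 rather than NOTCH3 protein; score merges spot fluorescence near 667 nm with spot signal to noise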
[3] = probe aNOTCH2 binding on compound microarray – biochemical, small-molecule microarray, 635/667 nm fluorescence, primary screen (AID 1121); conditions: higher = more signal;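 further: score merges feature fluorescence read at 667 nm with its signal to noise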
[4] = biological target: Carbonic anhydrase 2 (Homo sapiens) (UniProt P00918); assay: compounds binding carbonic anhydrase 2 – biochemical, small-molecule microarray, Alexa647-labelled CAII, profiling panel (AID 1122); conditions: CAII-A647 binding fluorescence, higher = more signal
[5] = COS7 lysate on small-molecule microarray, probe aHis, 635 nm (AID 1123); conditions: COS7 cell lysate, fluorescence, higher = more signal;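 further: z-score combines 667nm fluorescence intensity with signal-to-noise per printed compound spot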
[6] = probe aLAP1 signal on lysate-treated microarray – cell lysate, small-molecule microarray, COS7 lysate, primary screen (AID 1124); conditions: probe aLAP1, fluorescence, higher = more signal;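 further: lysate comes from COS7 cells expressing LAP1 and is applied at 0.3 µg/mL; score merges spot fluorescence near 667 nm with signal-to-noise over triplicate slides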
Sam68 (KHDRBS1) = assay: compounds binding KHDRBS1 protein – biochemical, small-molecule microarray, 635 nm fluorescence, primary screen (AID 1125); conditions: higher = more signal;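 further: score merges 667 nm channel intensity with signal to noise over triplicate slides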
[7] = tested on: Chordin-like protein 2 (CHRDL2); assay: compounds binding chordin-like 2 – biochemical, small-molecule microarray, 635 nm fluorescence, primary screen (AID 1126); conditions: fluorescence 635 nm, higher = more signal;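 further: printed compound slides probed with Chrdl2 protein at 4 µg/mL for 1 h at 4 C; score merges 667 nm emission intensity with signal to noise over three replicate slides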
[8] = biological target: Concanavalin-A (Canavalia ensiformis) (UniProt P02866); assay: compounds binding concanavalin A lectin – biochemical, small-molecule microarray, Alexa647 label, 635 nm, artefact control for SMM control protein annotation, primary screen (AID 1127); conditions: ConA-A647 binding fluorescence, higher = more signal;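 further: z combines 667 nm emission intensity with signal-to-noise across three replicate slides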
Chain of Concanavalin-A (Canavalia ensiformis) (P02866 whole entry, looked up): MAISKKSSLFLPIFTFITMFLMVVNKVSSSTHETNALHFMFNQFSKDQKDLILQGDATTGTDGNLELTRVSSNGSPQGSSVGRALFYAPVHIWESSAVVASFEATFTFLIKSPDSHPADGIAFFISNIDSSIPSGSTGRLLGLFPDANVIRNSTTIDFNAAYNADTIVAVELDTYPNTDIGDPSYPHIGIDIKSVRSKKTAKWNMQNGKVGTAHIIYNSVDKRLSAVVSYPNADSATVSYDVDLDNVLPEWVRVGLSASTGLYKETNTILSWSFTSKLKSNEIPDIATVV

Chain of Albumin (Bos taurus) (P02769 whole entry, looked up): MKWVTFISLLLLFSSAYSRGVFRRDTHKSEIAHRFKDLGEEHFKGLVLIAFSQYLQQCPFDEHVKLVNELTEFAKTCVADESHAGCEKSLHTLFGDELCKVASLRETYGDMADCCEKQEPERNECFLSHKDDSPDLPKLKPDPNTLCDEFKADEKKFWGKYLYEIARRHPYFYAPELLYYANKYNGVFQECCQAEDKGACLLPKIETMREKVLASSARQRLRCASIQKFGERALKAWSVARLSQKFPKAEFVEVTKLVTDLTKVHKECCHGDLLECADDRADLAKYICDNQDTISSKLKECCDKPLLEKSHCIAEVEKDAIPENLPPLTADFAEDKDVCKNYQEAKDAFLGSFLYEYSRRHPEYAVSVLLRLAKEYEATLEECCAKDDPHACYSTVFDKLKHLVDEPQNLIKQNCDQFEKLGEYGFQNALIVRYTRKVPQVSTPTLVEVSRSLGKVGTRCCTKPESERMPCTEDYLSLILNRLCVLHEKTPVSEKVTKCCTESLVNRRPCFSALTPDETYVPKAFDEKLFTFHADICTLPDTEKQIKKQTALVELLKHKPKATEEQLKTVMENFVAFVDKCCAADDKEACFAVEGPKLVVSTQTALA

Row | Structure (SMILES) | composite z-score (Albumin (Bos taurus)) | composite Z-score [1] | composite z-score [2] | composite z-score [3] | composite z-score [4] | composite z-score [5] | composite z-score [6] | composite z-score (Sam68 (KHDRBS1)) | composite z-score [7] | composite z-score [8]
1 | CCCCCN1CC=CC23O[C@@H]4/C=C\CCC(C)OC(=O)C4[C@H]2C(=O)N(CCCCCO)[C@@H]3C1=O (stereo not given in full) | -0.299 | -0.127 (inactive) | -0.149 | -0.144 | 0.685 | -0.389 | -0.29 | -1.09 | -0.793 | -0.541
2 | C=CCC(OC(C)=O)[C@@H]1[C@@H](N(Cc2cc3ccccc3o2)C(=O)c2ccc(C)cc2)c2cc(OCCCO)ccc2N1C(=O)c1ccc2ccccc2c1 (stereo not given in full) | 0.767 | 0.698 (inactive) | 0.0259 | -0.101 | 0.0486 | 0.605 | -0.069 | -0.0437 | 0.157 | -0.309
3 | Cc1ccc([C@H]2C(C(=O)O)=C[C@@H](C)N2S(=O)(=O)c2ccc(C)cc2)cc1 | 0.892 | 0.24 (inactive) | -0.0918 | 0.069 | 0.866 | 2.6 | 0.166 | 0.821 | -1.55 | -0.72
4 | O=C1C[C@@](C(=O)NC2CC2)(c2ccc([N+](=O)[O-])cc2)[C@@H](c2ccc(CO)cc2)N1CC12CC3CC(CC(C3)C1)C2 | 0.374 | -0.172 (inactive) | -0.0236 | -0.0091 | 0.22 | 0.681 | -0.107 | 0.684 | -0.203 | 1
5 | COC(=O)[C@@]1(Cc2ccccc2)[C@H]2c3cc(C(=O)N(C)C)n(Cc4c(-c5ccccc5)noc4C)c3C[C@H]2CN1C(=O)c1ccccc1 | 1.01 | -0.899 (inactive) | 0.187 | 0.379 | 0.437 | 2.63 | -0.157 | 0.486 | 0.28 | 0.564
6 | COCCOC(=O)N1C(=O)[C@@]2(c3cc(C#CCCO)ccc31)[C@H](c1ccccc1OCCO)N1[C@H](c3ccccc3)[C@H](c3ccccc3)OC(=O)[C@H]1[C@@H]2C(=O)N1CCN(c2ncccn2)CC1 | 0.602 | 0.341 (inactive) | 0.413 | 0.123 | 0.539 | 2.02 | 0.505 | 1.12 | 0.52 | 1.15
7 | COC(=O)[C@@]1(Cc2ccccc2)N=C(c2ccc(OCCCO)cc2)O[C@H]1c1ccccc1N=[N+]=[N-] | -0.541 | 2.98 (inactive) | 0.104 | 0.114 | 0.111 | 1.37 | 0.863 | 1.06 | 0.968 | 0.649
8 | CCCCC=C[C@@H](NC(=O)c1ccc(C(=O)OC)cc1)c1ccccc1 | 0.924 | -0.213 (inactive) | 0.313 | -0.171 | 0.235 | 1.81 | 0.327 | 1.15 | -0.14 | 0.887
9 | COc1cc(CO)ccc1OC(C)=O | 0.344 | 0.151 (inactive) | 0.262 | 0.0275 | 0.112 | 0.329 | 0.356 | 0.482 | 0.689 | 0.687
10 | COC(=O)c1ccc(C(O)C2C=CC3C(=O)N(c4ccccc4)C(=O)C3N2Nc2ccc(C#N)cc2)o1 (stereo not given) | 0.887 | -0.336 (inactive) | 0.0282 | -0.0878 | 0.436 | 2.85 | 0.387 | 0.735 | 0.0997 | 0.635
11 | O=C1C[C@]2(c3ccc([N+](=O)[O-])cc3)C(=O)N(CC(F)(F)F)c3cc(CO)ccc3[C@H]2N1CC12CC3CC(CC(C3)C1)C2 | -0.0746 | -0.171 (inactive) | -0.0362 | -0.168 | 0.499 | 1.15 | -0.221 | -0.0575 | 0.167 | 0.556
12 | CCCCCN1CC=CC23O[C@@H]4/C=C\CCCOC(=O)C4[C@H]2C(=O)N(CCCCCCO)[C@@H]3C1=O (stereo not given in full) | -0.0739 | -0.328 (inactive) | -0.262 | -0.153 | 0.858 | 2.05 | 1.14 | -0.542 | -1.01 | -0.74
13 | CCOC(=O)C1=CC[C@@H](c2ccccc2Cl)N(S(=O)(=O)c2ccc(C)cc2)C1 | 0.963 | 0.817 (inactive) | 0.0738 | 0.145 | 0.563 | 2.04 | 0.837 | 1.06 | -1.04 | 1.04
14 | CCC(CC)C(O)C1C=CC2C(=O)N(c3ccccc3)C(=O)C2N1Nc1ccc(C#N)cc1 (stereo not given) | 1.09 | 0.35 (inactive) | 0.628 | 0.241 | 0.729 | 2.61 | -0.266 | 1.3 | 0.158 | 1.23
15 | C=C(COC)C(=O)CC[C@H](OC(C)=O)c1cccc(OCCO)c1 | -0.768 | 0.157 (inactive) | -0.165 | -0.154 | 0.358 | 0.451 | 0.775 | 0.151 | -0.298 | -0.935
16 | O=C1OCCC/C=C\[C@H]2OC34C=CCN(Cn5nnc6ccccc65)C(=O)[C@H]3N(CCCCCO)C(=O)[C@@H]4C12 (stereo not given in full) | 0.743 | -0.263 (inactive) | -0.267 | -0.14 | 0.881 | 0.0505 | -0.477 | -0.445 | -0.977 | -0.702
17 | C=CC[C@@]1(C(=O)O)N=C(c2ccc(OCCCO)cc2)O[C@@H]1c1ccccc1N=[N+]=[N-] | 0.851 | 0.544 (inactive) | 0.169 | 0.0828 | 0.513 | 2.03 | 0.906 | 1.09 | 0.52 | 0.247

Row | Structure (SMILES) | composite z-score (Albumin (Bos taurus)) | composite Z-score [1] | composite z-score [2] | composite z-score [3] | composite z-score [4] | composite z-score [5] | composite z-score [6] | composite z-score (Sam68 (KHDRBS1)) | composite z-score [7] | composite z-score [8]
18 | COCCOC(=O)N1C(=O)[C@@]2(c3cc(C#CCCO)ccc31)[C@H](C(=O)NC[C@H](O)c1ccccc1)[C@H]1C(=O)O[C@H](c3ccccc3)[C@H](c3ccccc3)N1[C@@H]2c1ccc(O)cc1 | 0.508 | -0.302 (inactive) | -0.0362 | -0.115 | 0.568 | 0.813 | 0.16 | 0.053 | -0.496 | 1.09
19 | O=C1[C@]2(CO)C=C(Br)[C@@H](C[C@@H]2c2ccccc2)[C@@]12CO2 | -0.102 | 0.689 (inactive) | -0.0763 | -0.16 | 0.129 | -0.307 | -0.139 | -0.566 | 0.0616 | 0.195
20 | C#CCN(C(/C=C/c1ccccc1)CO)C(C(=O)O)c1ccccc1 (stereo not given) | -0.56 | 0.535 (inactive) | -0.389 | -0.181 | -0.199 | -0.21 | -0.0599 | -1.12 | 0.0041 | 0.0529
21 | O=C1OCCC=C[C@H]2OC34C=CCN(Cc5ccccc5)C(=O)[C@H]3N(CCCCCCO)C(=O)[C@@H]4C12 (stereo not given in full) | -0.0045 | 0.0421 (inactive) | -0.241 | -0.171 | 0.898 | 1.2 | 0.0054 | 0.409 | -1.02 | -0.745
22 | CCCC[C@@H]1C[C@H]1[C@@H](NC(=O)c1ccc(-c2ccccc2)cc1)c1ccc(-c2ccccc2)cc1 | -0.0732 | -0.254 (inactive) | -0.0072 | -0.0795 | 0.0853 | 0.468 | -0.113 | 0.287 | 1.42 | -0.142
23 | CC(C)C[C@@H]1NC(=O)[C@@H]2C[C@H](C(=O)NCCCCCC[N+](C)(C)C)[C@H](c3ccc(O)cc3)N2C1=O | -0.0787 | 0.729 (inactive) | 0.0562 | -0.189 | 0.678 | 1.58 | 0.301 | 1.25 | 1.33 | 0.989
24 | CS(=O)(=O)CCOC(=O)C1=CC(CCCO)=CC(c2cccs2)N(Cc2cc3c(cc2Br)OCO3)C=C1C(=O)OCCS(C)(=O)=O (stereo not given) | 0.974 | 1.05 (inactive) | 0.183 | -0.0149 | 0.337 | 1.64 | 0.817 | 1.3 | 0.164 | 0.986
25 | COc1ccc([Si](C)(C)[C@H]2[C@H](CCn3cc([C@H](O)c4ccccc4)nn3)O[C@@]3(C(=O)N(Cc4cccc(N5CCC5=O)c4)c4ccccc43)[C@@H]2C)cc1 | 0.31 | -0.0916 (inactive) | -0.219 | -0.245 | 0.115 | 1.12 | -0.166 | 0.316 | 0.317 | 0.47
26 | Cc1ccc(S[C@]2(C(=O)NC3CC3)CC(=O)N(Cc3ccccc3)[C@@H]2c2ccc(CO)cc2)cc1 | 0.391 | 0.225 (inactive) | -0.284 | 0.125 | 0.27 | 2.78 | 0.677 | -0.664 | -1.49 | -0.788
27 | Cc1ccccc1C(O)C1C=CC2C(=O)N(C)C(=O)C2N1Nc1ccccc1 (stereo not given) | 1 | 0.0032 (inactive) | 0.0674 | -0.0168 | 0.821 | 2.05 | 0.415 | 1.23 | -0.345 | 1.15
28 | C=CCC(OC(C)=O)[C@@H]1[C@@H](N(Cc2ccc(-c3cccc(C(F)(F)F)c3)o2)C(=O)c2ccc(C)cc2)c2cc(OCCCO)ccc2N1C(=O)c1ccc(-c2ccccc2)cc1 (stereo not given in full) | -0.405 | 0.244 (inactive) | 0.0026 | -0.115 | 0.376 | -0.0056 | -0.0012 | -0.597 | 0.031 | 0.854
29 | COc1ccc(CCNC(=O)[C@@]2(c3ccc([N+](=O)[O-])cc3)CC(=O)N(CC34CC5CC(CC(C5)C3)C4)[C@@H]2c2ccc(CO)cc2)cc1 | -0.191 | 0.22 (inactive) | 0.0494 | -0.0617 | 0.18 | 1.11 | -0.291 | 1.09 | 0.647 | 1.12
30 | CC(C)(C)OC(=O)CC[C@@]1(C(=O)O)N=C(c2ccc(OCCCO)cc2)O[C@@H]1c1ccccc1N=[N+]=[N-] | 0.933 | 0.0589 (inactive) | 0.39 | 0.0309 | 0.72 | 1.27 | 0.298 | 1.12 | -0.734 | 0.648
31 | [N-]=[N+]=NCc1ccccc1C[C@]1(C(=O)O)N=C(c2ccc(OCCCO)cc2)O[C@H]1c1ccccc1CN=[N+]=[N-] | 0.938 | -0.313 (inactive) | -0.027 | -0.011 | 0.696 | 2.7 | 0.513 | 1.34 | -0.69 | 1.17
32 | O=C1O[C@H](c2ccccc2)[C@H](c2ccccc2)N2[C@H]1[C@@H](C(=O)O)[C@]1(C(=O)Nc3ccc(C#CC4=CCCCC4)cc31)[C@H]2c1ccc(OCCO)cc1 | 0.638 | 0.0759 (inactive) | 0.133 | -0.0523 | 0.537 | 2.01 | 1.48 | 1.29 | 0.494 | 1.18
33 | COCCOC(=O)N1C(=O)[C@@]2(c3cc(C#CCC(C(=O)OC)C(=O)OC)ccc31)[C@H](c1ccc(O)cc1)N1[C@H](c3ccccc3)[C@H](c3ccccc3)OC(=O)[C@H]1[C@@H]2C(N)=O | 0.47 | 1.07 (inactive) | -0.0647 | 0.0232 | 0.438 | 1.2 | 0.647 | 1.31 | 0.778 | 0.859
